According to PubChem BioAssay (Tox21):
Results filed as inconclusive are left out. Active and inactive are the calls of the source. Unless noted, calls follow the shape of the dose curve; as a rule, active = well fitted curve in the direction sought with a large enough effect in the repeat runs; inconclusive = weak or mixed curves; inactive = no such curve, though single readings can be large; an effect the other way counts as inactive or inconclusive.

Tests used:
[1] = molecular target: Retinoic acid receptor RXR-alpha (Homo sapiens) (UniProt P19793); test: qHTS assay to identify small molecule agonists of the RXR signaling pathway (AID 1159527; calls by dose curve; also: nearly all actives have a fitted effect of over 35% in size)
Chain of Retinoic acid receptor RXR-alpha (Homo sapiens) (P19793 whole entry, looked up): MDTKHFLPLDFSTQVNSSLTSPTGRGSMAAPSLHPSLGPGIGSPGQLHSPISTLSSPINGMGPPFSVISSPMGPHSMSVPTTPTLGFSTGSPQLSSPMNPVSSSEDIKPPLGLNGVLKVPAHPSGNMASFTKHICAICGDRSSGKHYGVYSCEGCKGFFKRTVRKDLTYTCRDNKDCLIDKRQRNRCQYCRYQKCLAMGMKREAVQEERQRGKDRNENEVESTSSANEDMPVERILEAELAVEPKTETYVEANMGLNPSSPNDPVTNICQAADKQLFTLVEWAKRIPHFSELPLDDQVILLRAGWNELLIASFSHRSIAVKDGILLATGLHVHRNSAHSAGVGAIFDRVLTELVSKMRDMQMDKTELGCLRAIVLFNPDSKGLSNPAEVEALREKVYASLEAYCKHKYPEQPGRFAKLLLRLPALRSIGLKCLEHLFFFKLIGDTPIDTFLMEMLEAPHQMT
Outline: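 qHTS of the Tox21 10K library in GeneBLAzer RXR-alpha HEK 293T cells carrying a beta-lactamase reporter […]; 16 hr treatment, 9-cis retinoic acid as agonist control, FRET read-out.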

[2] = qHTS assay to identify small molecule agonists of the RXR signaling pathway - cell viability counter screen (AID 1159529); also: series mostly up to about 77 µM; nearly all actives have a fitted effect of over 50% in size
Outline: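 Cell viability is measured by CellTiter-Glo luminescence, 30 min at room temperature, in wells already read for beta-lactamase. Engineered HEK 293T cells (RXR-alpha-UAS-bla) are dosed 16 hr at 37 C. Tetraoctyl ammonium bromide serves as positive control.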

[3] = qHTS assay to identify small molecule antagonists of the retinoid acid receptor (RAR) signaling pathway - cell viability counter screen (AID 1159551); also: nearly all actives have a fitted effect of over 35% in size
Outline: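 Viability of C3RL4 cells is quantified from ATP by luminescence after 6 h treatment at 37 C with compounds and 1 uM retinol.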

[4] = qHTS assay to identify small molecule antagonists of the retinoic acid receptor (RAR) signaling pathway (AID 1159552; also: nearly all actives have a fitted effect of over 50% in size)
Outline: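 Quantitative HTS in C3RL4 RARE-luciferase reporter cells. Compounds were added with 1 uM (final) retinol; luminescence was read after 6 hr.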

[5] = qHTS assay to identify small molecule agonists of the retinoic acid receptor (RAR) signaling pathway (AID 1159553)
Outline: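 Compounds dissolved in DMSO were pinned onto C3RL4 cells seeded the previous day, and plates were held 6 hr at 37 C. RARE-driven luciferase output was then read by luminescence.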
% is scaled to controls: 0 for no effect and ±100 for the full control effect.

CCCCN1C[C@H](O)[C@@H](O)[C@H](O)[C@H]1CO
inactive: Potency [1] | Potency [2] | outcome [3] | Potency [4] | Potency [5]

NCCCN1CCN(CCCN)CC1
inactive: Potency [1] | Potency [2] | outcome [3] | Potency [4] | Potency [5]

COC(=O)c1ccc2cc(C(=O)OC)ccc2c1
inactive: activation [1] 0.118% [at 15.8 µM] | activity change, negative = cytotoxicity [2] -6.68% [at 15.8 µM] | activity change, negative = cytotoxicity [3] 0.0867% [at 19 µM] | activity, negative = inhibition [4] -32% [at 19 µM]

C=CCCC=C
inactive: Potency [1] | Potency [2] | outcome [3] | Potency [4]

CCCCC(CC)COC(=O)COc1cc(Cl)c(Cl)cc1Cl (stereo unspecified)
inactive: Potency [1] | Potency [2] | outcome [3] | Potency [4] | Potency [5]

CN1CCN(N)CC1
inactive: Potency [1] | Potency [2] | outcome [3] | Potency [4] | Potency [5]

CCOC(=O)c1ccccc1O
inactive: Potency [1] | Potency [2] | outcome [3] | Potency [4] | Potency [5]

OCCN(CCO)c1ccccc1
inactive: Potency [1] | Potency [2] | outcome [3] | Potency [4] | Potency [5]

Cc1cc(NS(=O)(=O)c2ccc(N)cc2)nc(C)n1
inactive: Potency [1] | Potency [2] | outcome [3] | Potency [4] | Potency [5]

Cc1c[nH]c(=S)[nH]c1=O
inactive: Potency [1] | Potency [2] | outcome [3] | Potency [4]

O=Cc1ccc(F)c(Br)c1
inactive: Potency [1] | Potency [2] | outcome [3]

Cc1ccc(C(C)C)cc1O
inactive: Potency [1] | Potency [2] | outcome [3]

Cc1c(C(=O)NCCO)[n+](=O)c2ccccc2n1[O-]
inactive: Potency [1] | Potency [2] | outcome [3]

NC(Cc1ccc(F)cc1)C(=O)O (stereo unspecified)
inactive: activation [1] 12.3% [at 6.98 µM] | activity change, negative = cytotoxicity [2] 2.52% [at 6.97 µM] | activity change, negative = cytotoxicity [3] 2.5% [at 8.39 µM]

CCCc1c2oc(C(=O)O)cc(=O)c2cc2c(=O)cc(C(=O)O)n(CC)c12
inactive: Potency [1] | Potency [2] | outcome [3] | Potency [4]

CC(C)CCCCCCc1ccc(OCCOCCO)cc1
inactive: Potency [1] | Potency [2] | outcome [3] | Potency [4] | Potency [5]

Cc1ncc(CO)c(CN)c1O
inactive: Potency [1] | Potency [2] | outcome [3] | Potency [4] | Potency [5]

O=c1[nH]cnc2c1ncn2[C@@H]1O[C@H](CO)[C@@H](O)[C@H]1O
inactive: Potency [1] | Potency [2]

CCc1nnc(NS(=O)(=O)c2ccc(N)cc2)s1
inactive: Potency [1] | Potency [2] | outcome [3] | Potency [4] | Potency [5]

Oc1ccccc1C=NCc1ccccc1
inactive: Potency [1] | Potency [2] | outcome [3] | Potency [4] | Potency [5]

CC(C)OC(C)C
inactive: Potency [1] | Potency [2] | outcome [3] | Potency [4] | Potency [5]

CC1CN(c2ccccc2)NC1=O (stereo unspecified)
inactive: Potency [1] | Potency [2] | outcome [3] | Potency [4]

CCOc1ccc(NS(=O)(=O)c2ccc(N)cc2)nn1
inactive: Potency [1] | Potency [2] | outcome [3] | Potency [4] | Potency [5]

CN1CCN(c2c(F)cc3c(=O)c(C(=O)O)cn(CCF)c3c2F)CC1
inactive: Potency [1] | Potency [2] | outcome [3] | Potency [4] | Potency [5]

CC/C=C\CCOC(=O)C(C)C
inactive: Potency [1] | Potency [2] | outcome [3] | Potency [4] | Potency [5]

CC(C)c1ccccc1
inactive: Potency [1] | Potency [2] | outcome [3] | Potency [4]

CCCCCCn1c(=O)c2c(ncn2C)n(C)c1=O
inactive: Potency [1] | Potency [2] | outcome [3] | Potency [4] | Potency [5]

OCc1c2ccccc2cc2ccccc12
inactive: Potency [1] | Potency [2] | outcome [3] | Potency [4]

CC(=O)N[C@@H](CC(C)C)C(=O)O
inactive: Potency [1] | Potency [2] | outcome [3] | Potency [4] | Potency [5]

CC(Oc1c(Cl)cccc1Cl)C1=NCCN1 (stereo unspecified)
inactive: Potency [1] | Potency [2] | outcome [3] | Potency [4]

C[C@@H]1CN(c2c(F)c(N)c3c(=O)c(C(=O)O)cn(C4CC4)c3c2F)C[C@H](C)N1
inactive: activation [1] 12.8% [at 15.8 µM] | activity change, negative = cytotoxicity [2] 8.39% [at 15.8 µM] | activity change, negative = cytotoxicity [3] 2.38% [at 19 µM] | activity, negative = inhibition [4] 6.27% [at 19 µM] | Potency [5]

O=C1Nc2ccc([N+](=O)[O-])cc2C1=O
inactive: Potency [1] | Potency [2] | outcome [3] | Potency [4] | Potency [5]

CC1=NN(c2cc(Cl)c(S(=O)(=O)O)cc2Cl)C(=O)C1N=Nc1ccc(S(=O)(=O)O)cc1 (stereo unspecified)
inactive: Potency [1] | Potency [2] | outcome [3]

O=C(C(Cl)Cl)N1CCOC12CCCCC2
inactive: Potency [1] | Potency [2] | outcome [3] | Potency [4] | Potency [5]

CCN(CC)CC1CCCCN1CC(=O)N1c2ccccc2C(=O)Nc2cccnc21 (stereo unspecified)
inactive: Potency [1] | Potency [2] | outcome [3] | Potency [4]

CC(C)C(=O)OC/C=C/c1ccccc1
inactive: Potency [1] | Potency [2] | outcome [3]
